# In the supplement of paper PMC12282887:
# ± gives the standard deviation of the averaged measurements.
# Assays:
# Assay in all cases: promoter activity interaction Z-score (Lux/OD deviation from empty-vector control); higher = stronger promoter induction by the compound
# [1] = tested on: E. coli BW25113 acrABp lux reporter
# Summary of the method: (§1)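 E. coli BW25113 (wild type or marA, soxS or rob deletion) carrying low-copy luxCDABE promoter reporters grew in 40 µl LB Lennox in 384-well plates at 37°C. Each compound was tested at four 1:2 dilutions in biological duplicates. OD600 and luminescence were read every 30 min for 12 h. Areas were taken over 0–8 h (wild type) or 1–9 h (mutants), and wells below 10% of median growth area were removed. The score is the Z-transformed residual of growth-normalised luminescence fitted against the empty-vector control.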
# [2] = tested on: E. coli BW25113 marRABp lux reporter
# Summary of the method: as §1
# [3] = tested on: E. coli BW25113 micFp lux reporter
# Summary of the method: as §1
# [4] = tested on: E. coli BW25113 ompFp lux reporter
# Summary of the method: as §1
# [5] = tested on: E. coli BW25113 robp lux reporter
# Summary of the method: as §1
# [6] = tested on: E. coli BW25113 soxSp lux reporter
# Summary of the method: as §1
# [7] = tested on: E. coli BW25113 tolCp lux reporter
# Summary of the method: as §1
# [8] = 6.9 µg/ml, genetic background: wild type
# [9] = 6.9 µg/ml, genetic background: ΔmarA
# [10] = 6.9 µg/ml, genetic background: Δrob
# [11] = 6.9 µg/ml, genetic background: ΔsoxS
# [12] = 13.8 µg/ml, genetic background: wild type
# [13] = 13.8 µg/ml, genetic background: ΔmarA
# [14] = 13.8 µg/ml, genetic background: Δrob
# [15] = 13.8 µg/ml, genetic background: ΔsoxS
# [16] = 27.5 µg/ml, genetic background: wild type
# [17] = 27.5 µg/ml, genetic background: ΔmarA
# [18] = 27.5 µg/ml, genetic background: Δrob
# [19] = 27.5 µg/ml, genetic background: ΔsoxS
# [20] = 55 µg/ml, genetic background: wild type
# [21] = 55 µg/ml, genetic background: ΔmarA
# [22] = 55 µg/ml, genetic background: Δrob
# [23] = 55 µg/ml, genetic background: ΔsoxS
compound,measurement,setting,value
CCCC(=O)O [Butyrate],promoter activity interaction Z-score,[1]; [8],-0.186 ± 0.091
same,promoter activity interaction Z-score,[1]; [9],-0.105 ± 0.089
same,promoter activity interaction Z-score,[1]; [10],-0.0421 ± 0.058
same,promoter activity interaction Z-score,[1]; [11],0.455 ± 0.31
same,promoter activity interaction Z-score,[1]; [12],0.0203 ± 0.11
same,promoter activity interaction Z-score,[1]; [13],0.0848 ± 0.57
same,promoter activity interaction Z-score,[1]; [14],0.344 ± 0.08
same,promoter activity interaction Z-score,[1]; [15],-0.00445 ± 0.01
same,promoter activity interaction Z-score,[1]; [16],-0.32 ± 0.15
same,promoter activity interaction Z-score,[1]; [17],0.724 ± 0.18
same,promoter activity interaction Z-score,[1]; [18],-0.04 ± 0.27
same,promoter activity interaction Z-score,[1]; [19],0.471 ± 0.41
same,promoter activity interaction Z-score,[1]; [20],0.0224 ± 0.013
same,promoter activity interaction Z-score,[1]; [21],0.369 ± 0.73
same,promoter activity interaction Z-score,[1]; [22],0.3 ± 0.086
same,promoter activity interaction Z-score,[1]; [23],0.561 ± 1.1
same,promoter activity interaction Z-score,[2]; [8],-0.205 ± 0.013
same,promoter activity interaction Z-score,[2]; [9],-0.16 ± 0.12
same,promoter activity interaction Z-score,[2]; [10],0.206 ± 0.17
same,promoter activity interaction Z-score,[2]; [11],0.201 ± 0.094
same,promoter activity interaction Z-score,[2]; [12],-0.136 ± 0.0092
same,promoter activity interaction Z-score,[2]; [13],0.187 ± 0.35
same,promoter activity interaction Z-score,[2]; [14],0.0966 ± 0.16
same,promoter activity interaction Z-score,[2]; [15],0.00738 ± 0.051
same,promoter activity interaction Z-score,[2]; [16],-0.429 ± 0.012
same,promoter activity interaction Z-score,[2]; [17],-0.0336 ± 0.044
same,promoter activity interaction Z-score,[2]; [18],0.0375 ± 0.0006
same,promoter activity interaction Z-score,[2]; [19],0.0783 ± 0.13
same,promoter activity interaction Z-score,[2]; [20],-0.383 ± 0.07
same,promoter activity interaction Z-score,[2]; [21],-0.0286 ± 0.24
same,promoter activity interaction Z-score,[2]; [22],0.0661 ± 0.17
same,promoter activity interaction Z-score,[2]; [23],0.114 ± 0.15
same,promoter activity interaction Z-score,[3]; [8],-0.053 ± 0.54
same,promoter activity interaction Z-score,[3]; [9],-0.02 ± 0.084
same,promoter activity interaction Z-score,[3]; [10],0.0084 ± 0.082
same,promoter activity interaction Z-score,[3]; [11],-0.0289 ± 0.27
same,promoter activity interaction Z-score,[3]; [12],0.0525 ± 0.25
same,promoter activity interaction Z-score,[3]; [13],0.104 ± 0.01
same,promoter activity interaction Z-score,[3]; [14],-0.131 ± 0.024
same,promoter activity interaction Z-score,[3]; [15],0.104 ± 0.51
same,promoter activity interaction Z-score,[3]; [16],-0.317 ± 0.084
same,promoter activity interaction Z-score,[3]; [17],0.0463 ± 0.13
same,promoter activity interaction Z-score,[3]; [18],-0.0949 ± 0.063
same,promoter activity interaction Z-score,[3]; [19],0.336 ± 0.088
same,promoter activity interaction Z-score,[3]; [20],-0.235 ± 0.24
same,promoter activity interaction Z-score,[3]; [21],-0.118 ± 0.0028
same,promoter activity interaction Z-score,[3]; [22],-0.0628 ± 0.18
same,promoter activity interaction Z-score,[3]; [23],-0.082 ± 0.078
same,promoter activity interaction Z-score,[4]; [8],-0.311 ± 0.047
same,promoter activity interaction Z-score,[4]; [9],-0.076 ± 0.29
same,promoter activity interaction Z-score,[4]; [10],0.0244 ± 0.24
same,promoter activity interaction Z-score,[4]; [11],-0.0786 ± 0.12
same,promoter activity interaction Z-score,[4]; [12],-0.231 ± 0.022
same,promoter activity interaction Z-score,[4]; [13],0.259 ± 0.068
same,promoter activity interaction Z-score,[4]; [14],0.303 ± 0.041
same,promoter activity interaction Z-score,[4]; [15],0.34 ± 0.31
same,promoter activity interaction Z-score,[4]; [16],-0.53 ± 0.22
same,promoter activity interaction Z-score,[4]; [17],-0.0799 ± 0.19
same,promoter activity interaction Z-score,[4]; [18],0.0179 ± 0.31
same,promoter activity interaction Z-score,[4]; [19],0.623 ± 0.35
same,promoter activity interaction Z-score,[4]; [20],0.0627 ± 0.12
same,promoter activity interaction Z-score,[4]; [21],0.515 ± 0.0087
same,promoter activity interaction Z-score,[4]; [22],0.664 ± 0.45
same,promoter activity interaction Z-score,[4]; [23],0.842 ± 0.3
same,promoter activity interaction Z-score,[5]; [8],0.406 ± 0.012
same,promoter activity interaction Z-score,[5]; [9],-0.648 ± 0.21
same,promoter activity interaction Z-score,[5]; [10],0.484 ± 0.27
same,promoter activity interaction Z-score,[5]; [11],0.116 ± 0.23
same,promoter activity interaction Z-score,[5]; [12],0.00618 ± 0.49
same,promoter activity interaction Z-score,[5]; [13],0.268 ± 0.098
same,promoter activity interaction Z-score,[5]; [14],0.377 ± 0.92
same,promoter activity interaction Z-score,[5]; [15],0.84 ± 0.41
same,promoter activity interaction Z-score,[5]; [16],-0.708 ± 0.16
same,promoter activity interaction Z-score,[5]; [17],-0.0714 ± 0.84
same,promoter activity interaction Z-score,[5]; [18],-0.162 ± 0.23
same,promoter activity interaction Z-score,[5]; [19],0.234 ± 0.13
same,promoter activity interaction Z-score,[5]; [20],0.0368 ± 0.57
same,promoter activity interaction Z-score,[5]; [21],-0.0155 ± 0.33
same,promoter activity interaction Z-score,[5]; [22],0.391 ± 0.82
same,promoter activity interaction Z-score,[5]; [23],0.993 ± 0.59
same,promoter activity interaction Z-score,[6]; [8],0.0135 ± 0.086
same,promoter activity interaction Z-score,[6]; [9],0.215 ± 0.14
same,promoter activity interaction Z-score,[6]; [10],0.301 ± 0.047
same,promoter activity interaction Z-score,[6]; [11],0.31 ± 0.33
same,promoter activity interaction Z-score,[6]; [12],0.0512 ± 0.26
same,promoter activity interaction Z-score,[6]; [13],0.372 ± 0.21
same,promoter activity interaction Z-score,[6]; [14],0.172 ± 0.11
same,promoter activity interaction Z-score,[6]; [15],0.159 ± 0.19
same,promoter activity interaction Z-score,[6]; [16],0.00814 ± 0.044
same,promoter activity interaction Z-score,[6]; [17],0.223 ± 0.09
same,promoter activity interaction Z-score,[6]; [18],0.122 ± 0.097
same,promoter activity interaction Z-score,[6]; [19],0.33 ± 0.46
same,promoter activity interaction Z-score,[6]; [20],-0.104 ± 0.11
same,promoter activity interaction Z-score,[6]; [21],0.322 ± 0.006
same,promoter activity interaction Z-score,[6]; [22],0.0248 ± 0.034
same,promoter activity interaction Z-score,[6]; [23],0.334 ± 0.73
same,promoter activity interaction Z-score,[7]; [8],-0.319 ± 1.1
same,promoter activity interaction Z-score,[7]; [9],-0.0114 ± 0.66
same,promoter activity interaction Z-score,[7]; [10],-0.444 ± 0.1
same,promoter activity interaction Z-score,[7]; [11],-0.376 ± 0.46
same,promoter activity interaction Z-score,[7]; [12],-0.518 ± 0.94
same,promoter activity interaction Z-score,[7]; [13],-0.427 ± 0.69
same,promoter activity interaction Z-score,[7]; [14],0.207 ± 1
same,promoter activity interaction Z-score,[7]; [15],0.311 ± 0.35
same,promoter activity interaction Z-score,[7]; [16],-1.01 ± 0.066
same,promoter activity interaction Z-score,[7]; [17],0.539 ± 0.083
same,promoter activity interaction Z-score,[7]; [18],0.18 ± 0.021
same,promoter activity interaction Z-score,[7]; [19],0.0693 ± 0.34
same,promoter activity interaction Z-score,[7]; [20],0.0415 ± 0.077
same,promoter activity interaction Z-score,[7]; [21],0.218 ± 0.98
same,promoter activity interaction Z-score,[7]; [22],-0.252 ± 0.71
same,promoter activity interaction Z-score,[7]; [23],0.709 ± 0.36
